# Data taken from article PMC4336329 (PLoS ONE, 2015).
# Hit rate of the full screen: of about 310,000 compounds, about 14,000 (4.5%) showed an effect of 50% or more. Effects have a minus sign here. The list comes from a sample in which strong results are over-represented; it also holds similar structures and randomly drawn compounds.
# Target: human ether-à-go-go-related gene (hERG) potassium channel (human, UniProt Q12809)
# Experiment: primary screen, population patch clamp on CHO cells stably expressing hERG; higher = less effect of the substance
# 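Also: peak tail current of the secondary pulse compared with the same well before compound.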
# Sequence of human ether-à-go-go-related gene (hERG) potassium channel (Q12809 whole entry, looked up): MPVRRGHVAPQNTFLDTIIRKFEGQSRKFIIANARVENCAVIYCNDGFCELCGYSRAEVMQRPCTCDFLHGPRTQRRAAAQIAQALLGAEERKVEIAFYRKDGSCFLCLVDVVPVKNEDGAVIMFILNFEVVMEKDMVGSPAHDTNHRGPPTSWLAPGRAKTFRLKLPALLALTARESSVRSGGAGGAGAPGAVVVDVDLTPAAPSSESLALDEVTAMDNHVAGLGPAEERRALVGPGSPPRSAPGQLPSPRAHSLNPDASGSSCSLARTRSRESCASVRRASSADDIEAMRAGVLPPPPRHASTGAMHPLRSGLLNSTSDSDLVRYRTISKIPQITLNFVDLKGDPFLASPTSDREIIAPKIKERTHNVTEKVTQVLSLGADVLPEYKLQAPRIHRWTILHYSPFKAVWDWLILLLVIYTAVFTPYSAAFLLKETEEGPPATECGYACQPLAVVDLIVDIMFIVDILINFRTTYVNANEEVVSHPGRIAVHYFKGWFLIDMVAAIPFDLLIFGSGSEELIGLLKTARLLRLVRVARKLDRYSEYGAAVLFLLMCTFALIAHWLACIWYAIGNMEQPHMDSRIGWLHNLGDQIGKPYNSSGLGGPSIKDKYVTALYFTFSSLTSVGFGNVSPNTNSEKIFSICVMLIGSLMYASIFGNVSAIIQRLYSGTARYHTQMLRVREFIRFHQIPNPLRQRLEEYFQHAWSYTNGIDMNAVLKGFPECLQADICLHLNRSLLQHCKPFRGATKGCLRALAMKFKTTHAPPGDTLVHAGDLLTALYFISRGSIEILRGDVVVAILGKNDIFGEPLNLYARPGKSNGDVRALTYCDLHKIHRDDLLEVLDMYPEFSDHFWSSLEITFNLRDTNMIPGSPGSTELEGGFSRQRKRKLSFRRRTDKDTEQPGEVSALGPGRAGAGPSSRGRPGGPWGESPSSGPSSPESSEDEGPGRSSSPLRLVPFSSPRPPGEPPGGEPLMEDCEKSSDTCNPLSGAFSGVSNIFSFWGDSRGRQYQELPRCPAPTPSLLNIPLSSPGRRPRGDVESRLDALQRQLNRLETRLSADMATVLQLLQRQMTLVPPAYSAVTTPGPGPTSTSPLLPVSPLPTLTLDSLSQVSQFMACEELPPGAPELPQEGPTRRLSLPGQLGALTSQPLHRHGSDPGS
row,Compound,"hERG current change (%, negative = inhibition) at 10uM [%]"
1,CCOC(=O)c1ccc(NC(=S)Nc2ccc3[nH]c(=O)[nH]c3c2)cc1,1.23
2,CCOc1ccc(CN2CCC(Cc3ccccc3)CC2)cc1,-78.3
3,N#CCCN1CCN(C(=S)c2ccc(-c3cc(Cl)ccc3Cl)o2)CC1,-12.3
4,O=C(c1ccc(Cl)cc1)c1cc(-c2ccccn2)c(N2CCOCC2)s1,-54.9
5,CC(=O)c1cc2c(C)cc(=O)oc2cc1O,1.77
6,CN1CCN(C(=O)c2cnn3c2NC(c2ccccc2)CC3C(F)(F)F)CC1 (centres unmarked),17.1
7,O=C(N/N=C/c1ccc(Br)o1)/C(=C/c1ccc([N+](=O)[O-])cc1)NC(=O)c1ccccc1,-60.1
8,Cc1ccc2nc(SCc3ccc([N+](=O)[O-])cc3)nc(C)c2c1,0.901
9,CCN(CC)CCCN(C(=O)c1ccc(F)cc1)c1nc(-c2ccc(OC)cc2)cs1,-75.1
10,O=C(CSc1ccccn1)Nc1ccc(Cl)c([N+](=O)[O-])c1,-19.6
11,OCCC1CN(CC(c2ccccc2)c2ccccc2)CCN1C1CCCC1 (centres unmarked),-71.2
12,O=C(NCCc1cccc(C(F)(F)F)c1)C1CCC(=O)N(C2CC2)C1 (centres unmarked),3.12
13,CC(=NCCN1CCN(C(=S)Nc2ccccc2)CC1)C1=C(O)CC(C)(C)CC1=O,-15.3
14,O=C(NCc1ccco1)C1CC(=O)N(c2ccc(O)cc2)C1 (centres unmarked),-10.2
15,c1ccc(Nc2nc(NCCN3CCOCC3)nc(Nc3ccccc3)n2)cc1,-15.2
16,CCc1ccccc1NC(=O)CNC(=O)CSC(=S)N1CCCC1,-3.17
17,CCc1nnc(NC(=O)CSc2nnc(-c3ccoc3C)n2-c2cccc(C)c2)s1,-58.3
18,OC1(c2cccc(C(F)(F)F)c2)CCN(Cc2nnnn2Cc2ccccc2)CC1,10.4
19,Cc1cc(=O)oc2cc(OCC(O)CN3CCc4ccccc4C3)ccc12 (centres unmarked),-31.7
20,Cc1ccnc2nc(C(=O)OCCOc3ccc(Cl)cc3)nn12,-56.2
21,Cc1ccc(Nc2nc(N)nc(CN3CCN(Cc4ccc5c(c4)OCO5)CC3)n2)c(C)c1,-76.9

row,Compound,"hERG current change (%, negative = inhibition) at 10uM [%]"
1,Cc1ccc(S(=O)(=O)C2(C(=O)N3CCCCC3C)CC2)cc1 (centres unmarked),1.58
2,O=C(NC1CCCCC1)c1cc(-c2cccc(Cl)c2)on1,11.7
3,CN(CCc1ccccn1)C(=O)c1cccnc1Oc1ccc(Cl)cc1,-19.5
4,COC(=O)CSc1ccsc1C(=O)O,5.72
5,Cl.O=C(/C=C/c1ccc(Br)o1)NCCCN1CCOCC1,7.91
6,CCN(Cc1ccncc1)Cc1cn[nH]c1-c1ccc(OC)cc1F,-3.13
7,CC(C)CNS(=O)(=O)c1ccc(OCC(=O)NCC2CCCO2)c(Cl)c1 (centres unmarked),-4.3
8,CCCn1ncc(CN2CCC(N3CCC(C(=O)N4CCOCC4)CC3)CC2)c1C,14.4
9,CC(=O)c1cc(CN2CCN(C3CCCCC3)C(CCO)C2)cs1 (centres unmarked),-17.2
10,COc1ccc(CCNC(=O)c2cc3c(=O)n4ccccc4nc3n(Cc3ccco3)c2=N)cc1OC,-76.6
11,CSc1ncc(C(=O)Nc2cccc(Cl)c2)c(C)n1,10.9
12,CCCCc1nc2ccccc2n1CC(=O)NN,16.3
13,CSc1ccc(/C=C(\NC(=O)c2ccccc2)C(=O)NCCN2CCOCC2)cc1,-63.7
14,Cc1ccc(-c2cc(C(=O)N3CCN(c4ccccc4O)CC3)c3ccccc3n2)cc1,-1.9
15,CCCCC(=O)NC(Nc1cc(C)ccn1)(C(=O)OCC)C(F)(F)F (centres unmarked),2.5
16,NC(=O)NC(=O)COC(=O)c1cccc(S(=O)(=O)N2CCCCCC2)c1,-21.4
17,S=C(NCc1ccccc1)N1CCN(Cc2ccc3c(c2)OCO3)CC1,-16.7
18,CCOC(=O)N1CCC(NS(=O)(=O)c2ccc3c(c2)oc(=O)n3C)CC1,1.74
19,O=C(O)COc1ccccc1/C=N/NC(=O)CN1CCN(Cc2ccc(Cl)cc2)CC1,10.7
20,COc1ccccc1CN(C(=O)CNC(=O)c1ccco1)C(C(=O)NCC1CCCO1)c1ccccc1 (centres unmarked),10
21,CCOC(=O)N1CCN(C(=O)C(NC(=O)c2ccc(CC)cc2)C(C)C)CC1 (centres unmarked),-19.5

row,Compound,"hERG current change (%, negative = inhibition) at 10uM [%]"
1,CS(=O)(=O)N1CCN(C(=O)c2cc(-c3ccncc3)nc3ccc(Cl)cc23)CC1,-12.8
2,O=C(C1CCCN(Cc2cc(Br)ccc2O)C1)N1CCCCC1.O=C(O)C(=O)O (centres unmarked),-31.6
3,Cc1ccc(CN2CCC(n3nccc3NC(=O)CCCc3ccccc3)CC2)o1,-20.5
4,Cc1cc(NC(=O)CSc2cc(Cl)ccc2Cl)n(-c2ccccc2)n1,-20.2
5,NC(=O)CC(NC(=O)Cc1ccc(Br)cc1)c1ccc(NCc2ccc(F)c(F)c2)c([N+](=O)[O-])c1 (centres unmarked),-1.71
6,Cc1nc(N2CCN(Cc3ccccc3)CC2)c(C#N)c2c1COC(C)(C)C2,-5.21
7,COc1ccc(NC(=O)COC(=O)Cc2c(F)cccc2Cl)cc1,-0.319
8,CCCCOc1ccc(/C=C/C(=O)N(CC)CC(=O)Nc2ccc3c(c2)OCCO3)cc1OC,-28.9
9,Cc1ccc(/C=C(/C#N)c2nc(CCN3C(=O)c4ccccc4C3=O)cs2)cc1,21.6
10,CCCC[C@@H]1CNC(=S)N1CCC12CC3CC(CC(C3)C1)C2,18.9
11,N#CC[C@H](Cc1ccccc1)N1CCN(CCc2ccccc2)CCC1=O,16.5
12,CC(=O)c1cc(CN2CCN(CCc3ccccc3)C(CCO)C2)cs1 (centres unmarked),-54.4
13,COCCn1c(SCC(=O)OCc2ccccc2)nc2c1c(=O)[nH]c(=O)n2C,-25.6
14,O=C(NCCN1CCOCC1)/C(=C\c1ccc(Br)cc1)NC(=O)c1cccs1,-67.4
15,Cc1ccc(S(=O)(=O)N2CCN(c3nc(CN4CCCC4)nc4sc(C)c(C)c34)CC2)cc1,-77.7
16,N#CCCS(=O)(=O)c1nnnn1-c1ccccc1,-18.7
17,COc1ccccc1NC(=O)CSc1nnc(-c2ccoc2C)n1C,-1.59
18,COc1cccc(C(=O)Nc2cccc(-c3nnc(-c4ccco4)o3)c2)c1,-51.4
19,Cc1cc(C)c(C)c(S(=O)(=O)N2CCN(c3ncnc4sc(C)c(C)c34)CC2)c1C,8.21
20,COc1cc(CN(C)CC2CCCN(CCc3cccc(C(F)(F)F)c3)C2)ccc1O (centres unmarked),-62.8
21,Cc1cc(N2CCCC2)nc2ccc(NC(=S)NCCCN3CCC(C)CC3)cc12,-29.6

row,Compound,"hERG current change (%, negative = inhibition) at 10uM [%]"
1,CCN1C(=O)c2cccc3c(S(=O)(=O)N4CCC(C)CC4)ccc1c23,-16.8
2,CCc1ccc(C(=O)CN(C#N)c2nc(C)cc(C)n2)cc1,-75.6
3,Cc1cc(C)c(OCC(=O)Nc2cccc(NC(=O)c3ccco3)c2)c(Br)c1,1.79
4,CC(=O)N1N=C(c2ccc(C)cc2)CC1c1ccc2c(c1)OCO2 (centres unmarked),-30.1
5,O=C1/C(=C/c2cccnc2)CC/C1=C\c1cccnc1,-24.5
6,Cc1cc(Cl)c(S(=O)(=O)Nc2ccccn2)cc1OCC(N)=O,-71.8
7,COc1ccc2[nH]c(C)c(CCNC(=S)Nc3ccccc3OC)c2c1,8.79
8,CC(C)n1cc(CN2CCCC(CO)(Cc3cccc(Cl)c3)C2)cn1 (centres unmarked),-24
9,COc1cccc(CNCc2ccc(OC)cc2OC)c1.O=C(O)C(=O)O,-14.1
10,CC(=O)NC1(C(F)(F)F)N=C2SCCN2C1=O (centres unmarked),7.4
11,Cc1ccc(-c2nc(N)sc2C)cc1,-16.9
12,COc1cc(/C(C)=N/N2CCN(c3ccccc3OC)CC2)ccc1O,-9.07
13,CCc1cc(C(=O)N2CCN(c3ccccc3OC)CC2)sc1C,-15
14,OC1(c2ccc(F)cc2)CSC(=Nc2cccnc2)N1Cc1ccco1 (centres unmarked),-14.2
15,Cc1ccc(S(=O)(=O)NC(CC(C)C)C(=O)N2CCN(C/C=C/c3ccccc3)CC2)cc1 (centres unmarked),-21.3
16,Cn1c(Cc2cccs2)nnc1SCC(=O)Nc1ccccc1F,1.93
17,COc1ccc(C(=O)NCC(=O)N/N=C/c2ccco2)cc1OC,25.9
18,COc1cc(C(=O)N[C@@H](Cc2c[nH]c3ccccc23)C(=O)O)cc(OC)c1OC,-53.1
19,CCN1/C(=C2/SC(=S)N(C)C2=O)C=Cc2cc(C)ccc21,-1.96
20,Br.CC1(C)OC(c2ccccc2)=C/C(=C/C=Nc2ccccc2)O1,-12.9
